According to PubChem BioAssay (EPA / NIEHS):
Calls of active or inactive are those of the source. The calls were made as follows: active = hit-call score of the fitted dose curve at least 0.9, where 1 is the maximum; inactive = score below 0.9.

These compounds were tested against CCAAT/enhancer-binding protein beta (Homo sapiens) (UniProt P17676) (assay: ATG_C_EBP_CIS: Attagene CIS-FACTORIAL HepG2 Assay for human CCAAT/Enhancer Binding Protein (C/EBP) beta (AID 2282927)). Details: HepG2 Attagene cis-factorial transcription factor reporter; actives raise or lower the signal.
CCAAT/enhancer-binding protein beta (Homo sapiens), sequence (P17676 whole entry, looked up): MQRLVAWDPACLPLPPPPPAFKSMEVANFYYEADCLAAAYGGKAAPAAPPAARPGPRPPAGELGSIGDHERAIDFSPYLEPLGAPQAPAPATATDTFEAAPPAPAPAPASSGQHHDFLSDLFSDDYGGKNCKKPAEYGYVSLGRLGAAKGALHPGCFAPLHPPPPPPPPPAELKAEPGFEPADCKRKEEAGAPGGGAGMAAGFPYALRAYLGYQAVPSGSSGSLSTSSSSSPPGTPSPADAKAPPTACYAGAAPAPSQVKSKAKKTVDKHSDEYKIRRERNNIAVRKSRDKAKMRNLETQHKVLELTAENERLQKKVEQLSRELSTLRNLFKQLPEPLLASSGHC
Procedure: ATG_CIS is a cell-based, multiplexed-readout assay that uses HepG2, a human liver cell line, with measurements taken at 24 hours after chemical dosing in a 24-well plate.ATG_C_EBP_CIS is one of 52 assay component(s) measured or calculated from the ATG_CIS assay. It is designed to make measurements of mRNA induction, a form of inducible reporter, as detected with fluorescence intensity signals by Reverse transcription polymerase chain reaction (RT-PCR) and Capillary electrophoresis technology.Data from the assay component ATG_C_EBP_CIS was analyzed into 1 assay endpoint. This assay endpoint, ATG_C_EBP_CIS, was analyzed with bidirectional fitting relative to DMSO as the negative control and baseline of activity. Using a type of inducible reporter, measures of mRNA for gain or loss-of-signal activity can be used to understand the reporter gene at the transcription factor-level as they relate to the gene CEBPB. Furthermore, this assay endpoint can be referred to as a primary readout, because this assay has produced multiple assay endpoints where this one serves a reporter gene function. To generalize the intended target to other relatable targets, this assay endpoint is annotated to the dna binding intended target family, where the subfamily is basic leucine zipper.
Human liver HepG2 cells are transiently transfected with multiple reporter transcription units (MRTUs) in 6-well plates using FuGene 6 reagent (Roche; 3 ml FuGene/1 mg DNA). The MRTU constructs are regulated by a cis-regulating element (promoter). […] A major difference between the CIS and TRANS system is that in CIS activities of endogenous TFs are measured, whereas the TRANS assay evaluates changes in activities of exogenous, chimeric NR-Gal4 proteins. […] At the end of 24 hour incubation, total RNA was isolated using TriZol reagent (Invitrogen). The isolated RNA is then reverse-transcribed using oligo(dT) primer and Mo-MLV reverse transcriptase (Invitrogen) with DNAse I (Ambion) treatment for 30 min. The one-tenth of the produced cDNA was amplified by PCR using Taq DNA polymerase (Invitrogen) and two reporter sequence-specific primers. The PCR products were fluorescently labeled by primer extension with 6-arboxyfluorescein (6-FAM) 5'-labeled reporter sequence-specific primer (2 min at 95 C, 20 s at 68 C and 10 min at 72 C) and these products were digested with 5U of HpaI (New England Biolabs) for 2h at 37 C. The fragments were purified using Qiaquick PCR columns (Qiagen), analyzed on an ABI 3130xL genetic analyzer (Applied Biosystems) with peak positions identified by using a set of X-rhodamine (ROX)-labeled MapMarker1000 molecular weight standards (BioVentures). The raw capillary electrophoresis data was processed using Attagraph software (Attagene).

| SMILES | outcome | AC50 |
| --- | --- | --- |
| CCO[Si](OCC)(OCC)c1ccccc1 | inactive | – |
| CC(=O)Nc1c(I)c(NC(C)=O)c(I)c(C(=O)O)c1I | inactive | – |
| CCCCCCC1CCC(=O)O1 (stereo not given) | inactive | – |
| CCCCCCCCCC/C=C/C1CC(=O)OC1=O (stereo not given) | inactive | – |
| COc1ccc2ccccc2c1 | inactive | – |
| CCOc1ccc2c(c1)C(C)CC(C)(C)N2 (stereo not given) | inactive | – |
| O=C(C(=O)c1ccccc1)c1ccccc1 | inactive | – |
| COc1c2occc2cc2ccc(=O)oc12 | – | 63.8 µM (active) |
| O=C(O)c1ccccc1C(=O)O | inactive | – |
| CC/C=C\CCO | inactive | – |
| Nc1nnc(-c2ccc([N+](=O)[O-])o2)o1 | inactive | – |
| CCCCNC(N)=O | inactive | – |
| CC/C=C/CCO | inactive | – |
| [O-][n+]1ccc(Cl)cc1 | inactive | – |
| CC[N+](CC)(CC(=O)Nc1c(C)cccc1C)Cc1ccccc1 | inactive | – |
| C=C(C)C(=O)OCCCCCC | inactive | – |
| CN(C)c1ccc(C(c2ccccc2)c2ccc(N(C)C)cc2)cc1 | inactive | – |
| CCC(C)NC(N)=O (stereo not given) | inactive | – |
| O=C1NC(=O)C2CC=CCC12 (stereo not given) | inactive | – |
| CC(C)(C)NC(=O)[C@@H]1CN(Cc2cccnc2)CCN1C[C@@H](O)C[C@@H](Cc1ccccc1)C(=O)N[C@H]1c2ccccc2C[C@H]1O | inactive | – |

| SMILES | outcome | AC50 |
| --- | --- | --- |
| O=C(CC(C(=O)OC1CCCCC1)S(=O)(=O)O)OC1CCCCC1 (stereo not given) | inactive | – |
| CCCC(=O)OC | inactive | – |
| CCCCC(CC)COC(=O)CS (stereo not given) | inactive | – |
| c1cc[c]([Bi]([c]2ccccc2)[c]2ccccc2)cc1 | inactive | – |
| Brc1ccc(Oc2ccc(Br)cc2)cc1 | inactive | – |
| O=C(c1ccccc1)c1ccccc1O | inactive | – |
| COC(=O)c1ccccc1 | inactive | – |
| CCOC(=O)CC(=O)OCC | inactive | – |
| CCC(=O)OCc1ccc(OC)cc1 | inactive | – |
| O=C(O)/C=C\C(=O)O | inactive | – |
| CO[Si](CCCNCCN)(OC)OC | inactive | – |
| CNC[C@H](O)[C@@H](O)[C@H](O)[C@H](O)CO | inactive | – |
| CCCCCCCCCCCCCCCCCC[N+](C)(C)C | – | 41.1 µM (active) |
| CCOC(=O)c1ccccc1 | – | 68.7 µM (active) |
| CC1=C(CC(=O)O)c2cc(F)ccc2/C1=C\c1ccc(S(C)=O)cc1 (stereo not given) | inactive | – |
| N#CCN(CC#N)CCN(CC#N)CC#N | inactive | – |
| Cc1ccnc(N)c1 | inactive | – |
| Cc1cc2nc3c(=O)[nH]c(=O)nc-3n(C[C@H](O)[C@H](O)[C@H](O)CO)c2cc1C | inactive | – |
| Oc1ccc(Cl)cc1C1CCCC1 | inactive | – |
| CCCCCCCCCCCCCC | inactive | – |
